High-throughput results from PubChem.
HT1080-NT tox = kills 2HG-producing HT-1080-NT fibrosarcoma cells. HT-1080-NT fibrosarcoma viability, CellTiter-Glo ATP luminescence, 48 h. Potency, µM (titrated, usually from 46.1 µM), most hits filed as cytotoxic. actives 1.6% (n = 360,000). AID 686970;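 note: NT is the 2HG producing partner of a matched IDH1 knockdown line; nearly all actives have a fitted effect of over 55% in size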
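Luminescent CellTiter-Glo readout after 48 hours of compound exposure at 37 degrees C defined viability of HT-1080-NT cells. Activity was normalized to DMSO wells and cell-free media wells; concentration-response curves were fitted and assigned curve classes.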
SW480 rereplic = inducers of DNA re-replication in SW480 colon cancer cells; SW480 DNA re-replication, Hoechst DNA content imaging, 48 h; Potency, µM (doses to about 46.1 µM), most hits filed as activators; actives 1.8% (n = 340,000); note: nearly all actives have a fitted effect of over 55% in size
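DNA re-replication was detected as more nuclei of elevated Hoechst intensity after 48 hr exposure to compound (23 nL pinned per well of 250 cells).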
KB-3-1 cytotox = kills parental KB-3-1 adenocarcinoma cells. AID 1347075. KB-3-1 viability, CellTiter-Glo ATP luminescence, 72 h. actives 1.4% (n = 400,000). Potency, µM (highest dose often 46.1 µM), actives largely listed as cytotoxic; note: nearly all actives have a fitted effect of over 60% in size
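72 h, 37 °C compound treatment of KB-3-1 parental cells; CellTiter-Glo added, 10 min, luminescence read. Data corrected against DMSO-only plates and normalized before curve fitting.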
MCF10A rereplic = DNA re-replication induction in MCF 10a cells; AID 624296; Potency, µM (highest dose often 46.1 µM), actives largely listed as activators; MCF 10A DNA re-replication, Hoechst nuclear intensity, 48 h; actives 2.9% (n = 350,000); note: nearly all actives have a fitted effect of over 50% in size
KB-V1 cytotox = kills drug-selected multidrug resistant KB-V1 cells; KB-V1 MDR cells viability, CellTiter-Glo, 72 h; Potency, µM (series often up to 46.1 µM), most hits filed as cytotoxic; actives 3.4% (n = 400,000); AID 1347076; note: nearly all actives have a fitted effect of over 60% in size
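KB-V1, DMEM (no phenol red) + 10% FBS; cpd pin-transferred, titration series; 72 h, 37 degrees C; CellTiter-Glo, luminescence. Data normalized, curve-fit.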
HT1080 IDH1KD tx = kills HT-1080 cells with IDH1 knockdown; AID 686971; actives 2% (n = 360,000); Potency, µM (highest dose often 46.1 µM), most hits filed as cytotoxic; HT-1080 IDH1 knockdown viability, ATP luminescence, 48 h
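In this qHTS, HT-1080 cells depleted of IDH1 are exposed for 48 h at 37 °C to compound titrations. Toxicity is scored from CellTiter-Glo luminescence, with DMSO as full viability and medium alone as none.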
A number is an active result; - = inactive; ? = inconclusive; . = not tested or not shown. A selection: hits, their analogues and other compounds. The true share with any hit is near 7.9%. Calls come from the whole dose curve; as a rule, active = well fitted curve in the direction sought with a large enough effect; inconclusive = small, poorly fitted or top-dose-only effect, or another doubt; inactive = no such curve, though single readings can be large; an effect the other way counts as inactive or inconclusive.

SMILES | HT1080-NT tox | SW480 rereplic | KB-3-1 cytotox | MCF10A rereplic | KB-V1 cytotox | HT1080 IDH1KD tx
CCCN1CNc2c(c(=O)[nH]c(=S)n2CCC)C1 | - | . | . | . | . | -
COc1ccc(C(=O)Nc2ccc(NC(=O)c3cccs3)cc2)cc1[N+](=O)[O-] | - | - | ? | - | - | -
O=C(/C=C/[C@H]1O[C@@H](n2cnc3c(NC(=O)c4ccccc4)ncnc32)[C@H](O)[C@@H]1O)NCC1CCCCC1 | - | . | - | . | - | -
Cc1cc(C(=O)COC(=O)c2ccc(N)c([N+](=O)[O-])c2)c(C)n1-c1ccc2c(c1)OCO2 | - | - | ? | - | ? | ?
Cc1cc(C)n(CC(O)Cn2c3ccc(Cl)cc3c3cc(Cl)ccc32)c(=O)n1 (stereo not given) | ? | - | - | - | 16µM | ?
COc1cc2c3nnc(-c4ccc(F)cc4)c-3cn(Cc3cccc(F)c3)c2cc1OC | ? | 6.5µM | ? | ? | - | -
CCOc1ccc2cc(C#N)c(SCC(=O)N3CCC(C)CC3)nc2c1 | - | - | - | ? | 2.59µM | -
Cc1cc(C(=O)CSc2nnnn2C)c(C)n1-c1ccc2c(c1)OCCO2 | - | - | - | ? | 21µM | -
Cc1sc2ncn(CC(=O)Nc3ccc(C(C)C)cc3)c(=O)c2c1S(=O)(=O)N1CCN(c2ncccn2)CC1 | . | . | - | . | - | .
Cc1cccc(N2CCN(C(=O)C3CCCN(S(=O)(=O)c4ccc5c(c4)oc(=O)n5C)C3)CC2)c1C (stereo not given) | . | . | 7.31µM | . | - | .
N#Cc1c(NC(=O)CSc2ccccn2)oc(-c2ccccc2)c1-c1ccccc1 | - | - | - | 20.6µM | - | -
O=C1c2ccccc2C(=O)N1CC(=O)N1c2ccccc2Sc2ccccc21 | - | - | - | - | - | -
Cc1nc(N)c(C#N)c(-c2ccc3c(c2)OCO3)c1C | - | - | - | ? | - | -
Cc1ccc(C(=O)N(CN2CCCC2=O)c2ccccc2)cc1C | - | - | - | - | ? | -
COc1ccc(CN(C)Cc2nc(Cc3cccc(F)c3)no2)c2cccnc12 | - | - | ? | ? | 1.8µM | -
O=C(c1ccc2c(c1)OCCO2)C1CCN(C(=O)Nc2ccc(F)cc2)CC1 | - | - | - | - | 23µM | -
CCC(C)(C)n1nnnc1CN(Cc1cc2cc(OC)ccc2[nH]c1=O)C1CCCC1 | - | ? | - | 5.8µM | 18.4µM | -
COc1cc2c3nnc(-c4ccccc4)c-3cn(Cc3ccc(F)cc3)c2cc1OC | 18µM | 18µM | - | ? | - | 21µM
c1ccc(-c2cc3c(N4CCN(c5ccccc5)CC4)ncnc3s2)cc1 | - | - | - | 12µM | ? | -
Cc1ccccc1OCC(O)CN1CCN(CC(O)COc2ccccc2C)C(C)C1 (stereo not given) | 25.9µM | - | - | ? | - | ?
COc1ccc(CCNC(=O)CSc2nc3ccccc3nc2Cc2ccc(C)cc2)cc1OC | . | . | - | . | - | .
COc1ccccc1N1CCN(C(=O)c2oc3ccc(Br)cc3c2C)CC1 | ? | ? | 10µM | 16µM | 13µM | ?
Cc1nc(SCC(=O)N(CC(C)C)C2CCS(=O)(=O)C2)c2c(C)c(C)sc2n1 (stereo not given) | - | - | ? | - | 3.66µM | -
COc1ccc(CNC(=O)c2cccc(C)c2[N+](=O)[O-])cc1 | - | - | - | - | 23.1µM | -
O=C(CSc1nnc(CNC(=O)c2ccccc2F)o1)NC1CCCCC1 | - | - | - | - | - | -
SMILES | HT1080-NT tox | SW480 rereplic | KB-3-1 cytotox | MCF10A rereplic | KB-V1 cytotox | HT1080 IDH1KD tx
Clc1ccc(OCCN2CCN(c3ncnc4sccc34)CC2)cc1 | - | - | ? | - | 2.9µM | 23µM
O=C(Nc1nc(-c2cccs2)c(-c2cccs2)s1)C1CCCC1 | - | - | ? | ? | 21µM | -
N#Cc1c(N2CCOCC2)nc(-c2ccco2)c2c1CCCC2 | - | ? | - | ? | - | -
COc1ccc2c(/C=C/c3cc[n+](C)cc3)c[nH]c2c1 | - | - | 1.8µM | - | ? | -
CC(=O)c1ccc(OCC(=O)c2cc(C)n(-c3ccc4c(c3)OCO4)c2C)cc1 | - | - | ? | - | 8.2µM | ?
O=C(c1ccccc1F)N1CCN(c2ccc([N+](=O)[O-])c(NCc3cccnc3)c2)CC1 | - | - | - | - | - | -
CCCCN(CC)C(=O)Cc1ccccc1OC | - | - | - | - | ? | -
CCCCCC(=O)NNC(=O)c1c(O)c2ccccc2n(CC)c1=O | - | ? | ? | ? | 23µM | -
Cc1cc(=O)[nH]c2c(C)c(N)ccc12 | - | - | - | - | - | -
C=CCOC(=O)C1=C[C@@H](c2cn(C(C)=O)c3ccccc23)C[C@@H](OCc2ccc(CO)cc2)O1 | - | - | - | 23µM | - | -
OCC1(Cc2cccc(C(F)(F)F)c2)CCN(Cc2cc(F)cc(F)c2)CC1 | 18µM | ? | ? | 23µM | ? | ?
COc1ccccc1-n1c(CCC(=O)O)ccc1-c1ccccc1 | - | - | - | - | ? | -
O=C(CSc1n[nH]c(=O)n1C1CC1)Nc1cc(Cl)ccc1Oc1ccccc1 | - | - | - | ? | 16µM | -
COc1ccc(CCn2c(=S)[nH]c3cc(C(=O)NCc4ccco4)ccc3c2=O)cc1OC | ? | - | 16.4µM | ? | - | -
O=C1N(Cc2ccc(F)cc2Cl)c2ccccc2C12OCCCO2 | - | - | ? | - | 18.4µM | -
Cc1onc(-c2ccccc2)c1CNS(=O)(=O)c1cccc(Br)c1 | - | - | - | - | ? | -
COc1ccc(OC)c(CCNC(=O)c2cccc(NC3=NC4CS(=O)(=O)CC4S3)c2)c1 (stereo not given) | - | - | - | - | - | -
Nc1c(Cl)ncnc1N/N=C/c1ccc2ccccc2n1 | ? | 0.26µM | 21µM | 21µM | - | ?
O=S(=O)(Nc1ccc2c(c1)nc1n2CCN(Cc2ccccc2)C1)c1ccccc1 | - | - | ? | - | 2.6µM | -
O=C(c1ccc2c(=O)n(Cc3ccccc3)c(=S)[nH]c2c1)N1CCOCC1 | - | - | - | - | - | -
Cc1ccc(N2CCN(CCc3nc4cc(NC(=O)c5ccco5)ccc4n3C)CC2)cc1 | - | - | - | - | 4.11µM | ?
